These entries were drawn from the full list.
aSyn UTR act – Activators working through SNCA 5'UTR binding (MLPCN); alpha-synuclein 5'UTR reporter, activators screen; activity score, % (tested at 7.5 µM), hits read low; actives 7.1% (n = 300,000); in the data active = activity score below about -60%
Of the large screens only hits and unclear results are named; the others gave an inactive call.

CNC(=O)Oc1ccc(-c2cn3cc(C)ccc3n2)cc1	none
CCn1nc(-c2ccccc2)nc2c(=O)n(C)c(=O)nc1-2	aSyn UTR act -84.0
CN1C(=O)/C(=C/c2ccc(N3CCCCCC3)o2)C(=O)NC1=S	aSyn UTR act -185.6
C/C=C(\C)C(=O)N[C@@H](c1ccccc1)[C@@H](O)C(=O)O[C@H]1C[C@@]2(O)[C@@H](OC(=O)c3ccccc3)C3[C@](C)(C(=O)[C@H](OC(C)=O)C(=C1C)C2(C)C)[C@@H](O)C[C@H]1OC[C@@]31OC(C)=O (stereo not given in full)	none
CN1C(=O)C(=Cc2ccc(N3CCOCC3)o2)C(=O)N(C)C1=S	aSyn UTR act -65.1
NC(=S)c1cn(C2OC(CO)C(O)C2O)c2ncnc(N)c12 (stereo not given)	none
Nc1c(C(=O)NCc2ccco2)c2nc3ccccc3nc2n1CCN1CCCCC1	aSyn UTR act -103.4
C=C1C(=O)O[C@@H]2C[C@@H](C)[C@@H]3C4OC4C(=O)[C@@]3(C)[C@@H](O)[C@H]12 (stereo not given in full)	aSyn UTR act -221.1
Cc1ccc2nc3c(cc2c1)CC1(C(=O)N(C)C(=O)N(C)C1=O)C1CCCCN31 (stereo not given)	aSyn UTR act -106.2
COc1cc(/C=C/C(=O)c2c(O)n(CCc3ccccc3)c(=O)[nH]c2=O)ccc1O	aSyn UTR act -69.4
CC[n+]1c(/C=C/C=C/c2ccc(N(C)C)cc2)sc2ccccc21	none
C=C1C[C@@H]2[C@H](CC[C@]3(C)C(=O)CC[C@@H]23)[C@@]2(C)C=CC(=O)C=C12	aSyn UTR act -141.4
COc1ccc(C2NCc3ccc4c(c3-n3cccc32)OCO4)cc1O (stereo not given)	none
CC1(C)CN=C(Nc2nc3ccccc3s2)S1	aSyn UTR act -117.9
CC(C)[C@H]1C(=O)O[C@H](C(C)C)C(=O)N(C)[C@@H](C(C)C)C(=O)O[C@H](C(C)C)C(=O)N(C)[C@@H](C(C)C)C(=O)O[C@H](C(C)C)C(=O)N1C	none
Nc1ccc2c(c1)oc1ccccc12	aSyn UTR act -113.4
CC1CC(OP(O)(=S)c2ccc(N(C)C)cc2NC(=O)c2cccs2)CC(C)(C)C1 (stereo not given)	aSyn UTR act -112.9
NC(N)=N/N=C/c1ccc(N(c2ccccc2)c2ccccc2)cc1	none
CC12CC[C@H]3[C@@H](CCC4(O)C[C@H](O)CCC34/C=N/NC(=O)c3ccccc3F)C1(O)CCC2C1=CC(=O)OC1 (stereo not given in full)	none
CC(=O)OC(C)(C)/C=C/C(=O)C(C)(O)C1[C@H](O)C[C@@]2(C)C3CC=C4C(CC[C@@H](O)C4(C)C)[C@]3(CO)C(=O)C[C@]12C (stereo not given in full)	none
O=C(c1ccccc1)c1ccc(N=Nc2c(O)[nH]c(=O)[nH]c2=O)cc1	aSyn UTR act -73.8
O=C(c1cc2c(s1)-c1ccccc1OC2)N1CCC2(CC1)OCCO2	aSyn UTR act -129.2
COC(=O)C1CN(C#N)N(c2ccc(Cl)cc2)C12c1ccccc1-c1ccccc12 (stereo not given)	none
Cc1ccc2nc(N3CCN(C)CC3)[nH]c2c1	aSyn UTR act -95.5
C[C@]12CC[C@H]3C(CCC4(O)CC(O)CC[C@]34C=O)C1=CC[C@H]2c1ccc(=O)oc1 (stereo not given in full)	none
COc1ccc(C(=O)N/N=C/C23CC[C@@H](O)CC2(O)CC[C@@H]2[C@@H]3CCC3(C)C(C4=CC(=O)OC4)CCC23O)cc1 (stereo not given in full)	none
C=C1[C@@H](C)[C@H]2[C@H](Cc3ccccc3)NC(=O)[C@]23OC(=O)/C=C/[C@H](O)CCC[C@@H](C)C/C=C/[C@H]3[C@@H]1O	none
Cc1nc2cc(-c3cccc(F)c3)nn2c(C)c1CCC(=O)N1CCC2(CC1)OCCO2	none
CCc1ccc(N2C(=O)NC(=O)/C(=C/c3cccn3CCOc3ccc(C(C)CC)cc3)C2=O)cc1 (stereo not given)	aSyn UTR act -81.6
O=C1NC(=O)C(=Cc2cccc(OCCOc3ccccc3)c2)C(=O)N1	aSyn UTR act -86.8
Cc1ccc2nc3c(cc2c1)CC1(C(=O)N(C)C(=O)N(C)C1=O)C1COCCN31 (stereo not given)	aSyn UTR act -63.1
CN1CCN(c2ccc([N+](=O)[O-])c3no[n+]([O-])c23)CC1	none
